# Screens from PubChem.
# Shiga toxin inh: inhibitors of Shiga toxin in Vero cells | Vero cells, Shiga toxin protein synthesis inhibition reporter | inhibition, % at 38.7 µM | 9.2% of 290,000 active | AID 2315; in the data active = inhibition mostly above about 28%, no sharp cut-off; inactive = mostly below about 43%; note: 0% is about no effect
# Marburg entry inh: Marburg virus entry inhibition | Marburg virus pseudotyped entry inhibition, cell reporter | AID 540276 | 1.8% of 300,000 active | Potency, µM (top dose mostly 37.8 µM), for inactives: top-dose activity change, negative = inhibition, actives largely listed as inhibitors; calls by dose curve; tested in HEK293 cells; note: potency is the fitted concentration of half-maximal effect; % is set by controls: 0 for no effect and ±100 for the full control effect
# AMA1 RON2 block: disrupts binding of P. falciparum AMA1 to RON2; AID 720542; 0.2% of 360,000 active; Potency, µM (titrated, usually from 58.2 µM), without a hit: at the top dose activity change, negative = inhibition, usual class: inhibitors; AlphaScreen AMA1-biotinylated RON2 peptide binding; active = well fitted inhibition curve with a large enough effect; inconclusive = small, poorly fitted or top-dose-only effect; inactive = no such curve, though single readings can be large or run the other way;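 note: potency is the fitted concentration of half-maximal effect; 0% = vehicle wells and -100% = peptide control; nearly all actives have a fitted effect of over 45% in size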
#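 AMA1 (3D7) with his tag at 25 nM final met compounds first, then biotinylated RON2 peptide at 25 nM; detection used donor plus acceptor beads, 10 µg/mL apiece, read by AlphaScreen after 30 min at room temperature.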
# CHX counter: affects cycloheximide protein synthesis inhibition readout, counter-screen; cell reporter, cycloheximide protein synthesis inhibition counterscreen; max response, %; 12% of 300,000 active; in the data active = max response mostly above about 13%, no sharp cut-off; inactive = mostly below about 14%; note: read at 38.3 µM for the half of the compounds with a filed dose; 0% is about no effect
# LASV entry inh: Lassa virus entry inhibition; Lassa virus pseudotype entry inhibition, cell reporter; Potency, µM (series often up to 37.9 µM), inactives show at the top dose activity change, negative = inhibition, usual class: inhibitors; 1.2% of 300,000 active; AID 540256; calls by dose curve; tested in HEK293 cells; note: potency is the fitted concentration of half-maximal effect; % is set by controls: 0 for no effect and ±100 for the full control effect; nearly all actives have a fitted effect of over 50% in size
# An asterisk follows results filed as active; ? = inconclusive; nt = no result shown; ! = a repeat was not active; [ ] = remark or other dose. The full list was thinned out, with hits kept by preference.
SMILES,Shiga toxin inh,Marburg entry inh,AMA1 RON2 block,CHX counter,LASV entry inh
CCCc1nc2ccc(C)cn2c1Cc1cccc(Cl)c1,nt,nt,-20.2%,nt,nt
COc1ccc(C2/C=C\CN(C(=O)Nc3ccccc3-c3ccccc3)CC(=O)N2Cc2ccc(F)cc2)cc1 (stereo not given),151.7*!,nt,11.3%,62.0*!,nt
O=C(Nc1ncccc1O)c1cccc(S(=O)(=O)N2CCCc3ccccc32)c1,nt,7.1%,90.5%,nt,0.7%
CC(C)c1ccc(Nc2ccc(C(=O)O)cc2[N+](=O)[O-])cc1,42.8,-0.9%,-1.3%,19.3*,?
CCOC(=O)N1CCN(/C=C(\C#N)c2nc3ccccc3s2)CC1,81.5*,-5.3%,7.9%,15.0*,?
COc1ccc(N2Cc3ccccc3C2=NC(=O)c2cccc([N+](=O)[O-])c2)cc1,9.7,2.8%,-13.3%,10.1,17.8%
O=C(NN=C1CCCCCCC1)c1ccccn1,39.4,?,52.4%,23.5*,7.5%
C=CCn1c(SCC(=O)Nc2ccc(-c3nc4ccc(C)cc4s3)cc2)nnc1-c1ccncc1,38.9,?,6.6%,19.0*,?
COC(=O)c1ccccc1NC(=O)Nc1ccc(C(=O)N2CCCC2)cc1,-7.0,?,-0.2%,1.9,-11.3%
CCOC(=O)c1sc(NC(=O)c2ccc(C)o2)nc1C,43.2*,-3.3%,-0.8%,28.2*,?
COc1ccc(-c2oc3c(c2C(=O)OCCO)C(OCCCO)CCC3)cc1 (stereo not given),nt,nt,0.7%,nt,nt
CCCCN(C)CCCNC(=O)Cn1ncc2c3ccccc3n(Cc3cccc(Cl)c3)c2c1=O,nt,?,nt,nt,-1.4%[46.1 µM]
Cc1ccc(OC(C)C(=O)Nc2ccc(C)c(S(=O)(=O)Nc3ccc(C)cc3C)c2)cc1 (stereo not given),-10.1,?,-7.0%,-1.5,16.4µM*
CCOC(=O)C1CCCN(S(=O)(=O)c2ccc3c(c2)CCN3C(=O)CC)C1 (stereo not given),nt,3.4%[46.1 µM],nt,nt,-0.2%[46.1 µM]
O=C1NN=C(c2ccccc2)CC1c1c[nH]c2ccccc12 (stereo not given),52.3,nt,-8.7%,24.5*,nt
Cc1ccc2c(CNCCc3ccco3)c(C(=O)O)n(Cc3ccc(F)cc3)c2c1,nt,nt,nt,nt,-3.9%[46.1 µM]
Cc1cccc(OCC(=O)Nc2ccccc2C(=O)OCc2cc(=O)n3nc(C)sc3n2)c1,nt,nt,nt,nt,14.3%[46.1 µM]
CN(Cc1ccccc1)S(=O)(=O)c1ccc(S(=O)(=O)N2CCN(CCC#N)CC2)cc1,nt,-0.9%,nt,nt,nt
CC(/C=N/Nc1nncc(=O)[nH]1)=C\c1ccccc1,13.1,3.3%,15.0%,-0.7,?
Cc1ccc(C(=O)Oc2ccc3c(c2)ncn3C)cc1,98.5*,-8.7%,-0.9%,49.4*,10.0%
Cc1ccccc1OCC(=O)OCC(=O)c1c[nH]c2ccccc12,nt,nt,-0.9%,nt,nt
C=CCN(CC=C)S(=O)(=O)c1ccc(NC(=S)NC(=O)c2ccco2)cc1,34.3,?,8.4%,4.9,?
Cc1ccc(N=Cc2ccc(N(C)C)cc2)cc1,-11.5,-3.3%,-3.2%,7.4,-2.7%
CCOC(=O)c1ccccc1N/C=C/C(=O)c1cccs1,155.9*,?,-27.4%,74.1*,-2.6%
O=C(c1sc2cc([N+](=O)[O-])ccc2c1Cl)N1CCCCC1,0.0,?,-11.3%,19.6,24.4%
SMILES,Shiga toxin inh,Marburg entry inh,AMA1 RON2 block,CHX counter,LASV entry inh
CCc1cccc(NC(=O)NC2CCCCC2)c1,43.7,?,16.3%,23.1*,?
O=C(CSc1nccn1-c1ccccc1)Nc1nc2ccccc2s1,nt,nt,nt,nt,11.0%[46.1 µM]
c1ccc(Cc2ccc(OCCn3cncn3)cc2)cc1,-4.9,-1.9%,18.4%,-1.9,1.4%
COc1ccc(NC(=O)c2cccnn2)cc1,29.4*,nt,3.3%,24.1*,nt
Cc1nc2oc3ccc(F)cc3c(=O)c2cc1C(=O)O,30.4,18.4%[46.1 µM],2.0%,26.5*,2.6%[46.1 µM]
COc1cc(-c2nnc(-c3cccs3)o2)cc(OC)c1OC,15.6,-23.9%,1.1%,1.8,-13.9%
CN1c2ccccc2C(C)(C)[C@]12C=Cc1cc(O)ccc1O2,57.9,?,?,38.0*,-15.9%
Cc1cc(C)c2cc3c(N)c(C(=O)N4CCc5ccccc5C4)sc3nc2c1,5.9,-0.2%,19.7%,-1.3,6.3%
CCCOc1ccc(/C=C/C(=O)Nc2ccc([N+](=O)[O-])cc2)cc1,-14.8,1.78µM*,-13.2%,-3.1,?
CC(=Nc1cccc(O)c1)c1sc2ccccc2c1O,110.8*,9.5%,-3.6%,54.8*,7.5%
Clc1ccc(-n2ncc3c(NCc4ccccn4)ncnc32)cc1,-22.0,3.0%,-4.9%,-1.6,?
Cc1cc(C)cc(NC(=O)c2cn3c4c(ccc(Cl)c4c2=O)OC(C)C3)c1 (stereo not given),nt,nt,nt,nt,22.6%[46.1 µM]
Cc1ccc2cccc(NC(=O)c3ccc(-c4cccc(Cl)c4Cl)o3)c2n1,nt,0.4%[46.1 µM],nt,nt,-3.4%[46.1 µM]
COc1cccc(NC(=O)CSc2nc3c(sc4ccccc43)c(=O)n2CCCN2CCCC2)c1,39.4*,nt,23.5%,16.3*,nt
CCOc1ccc(CCNC(=O)C2CCCN(c3ncnc4c3nc3n4CCCCC3)C2)cc1 (stereo not given),-6.6,?,-4.7%,-3.3,-19.4%[46.1 µM]
Cc1nc2cc(NC(=O)CS(=O)(=O)c3ccc(F)cc3)ccc2s1,nt,?,-8.7%,nt,?
CN(CC(=O)NC1CCCCCC1)S(=O)(=O)c1ccccc1,34.1*,28.7%,-25.5%,11.6*,?
CCCOc1ccc(C(=O)NCc2ccco2)cc1,74.2*,10.0%,26.7%,35.3*,?
O=C(O)/C(=C/c1ccc(Cl)c([N+](=O)[O-])c1)c1ccc(S(=O)(=O)N2CCCCC2)s1,nt,11.4%[46.1 µM],-3.4%,nt,0.3%[46.1 µM]
Cc1ccc(C(=O)COC(=O)c2cnccn2)cc1,-1.8,?,11.8%,-2.1,24.5%
CCOC(=O)CCc1c(C)c2ccc(OCc3ccc([N+](=O)[O-])cc3)cc2oc1=O,-9.7,2.7%,0.0%,-3.7,17.8%
CN(C)c1ccc(CN(C(=O)c2ccc(Cl)c([N+](=O)[O-])c2)C2CCS(=O)(=O)C2)cc1 (stereo not given),6.6,11.2µM*,-18.2%,15.3,?
COc1ccc(-c2c[n+]3c(n2-c2ccc(C)cc2)CCCCC3)cc1,37.1,7.08µM*,0.0%,14.1,5.01µM*
CCC(C)c1ccc(NC(=O)CC(C)=O)cc1 (stereo not given),13.9,?,10.9%,20.6*,-11.3%
CC(O)(Cc1ccccn1)Cc1ccccn1,nt,2.8%[46.1 µM],51.7%,nt,0.0%[46.1 µM]
COCC(C)N1CCC(Oc2cccc(C(=O)NCCc3ccccc3)c2)CC1 (stereo not given),107.0*,nt,-10.7%,59.4*,nt
